The values that follow come from PubChem BioAssay AID1508600 (Functional Genomics Laboratory (NCATS/FGL), 2020).

About 3,700 (7%) of roughly 53,000 sequences were called active. The full list was thinned out, with actives kept by preference. Values without a mark were called inactive.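 How the source made its calls: active means gene knockdowns whose robust z-score for IL-1 alpha signal is at least 2 or at most -2, so actives lie on both sides; inactive means the rest.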

The nature of this experiment: Components of the Cytosolic LPS Sensing Pathway: Gene Identification via Genome-wide siRNA Screen. Particulars: RAW264.7 macrophages, IL-1a HTRF, actives lie on both sides, screened at 100 nM (by protocol), cells primed 5 h with Pam3CSK4 first. The source says:
Non-canonical inflammasome activation by cytosolic LPS is a critical component of the host response to Gram-negative bacterial infection, however we lack a comprehensive understanding of the cellular processes that control this pathway. Here we describe a genome-wide siRNA screen to identify genes regulating the mouse macrophage IL-1 alpha response to cytosolic LPS.
RAW264.7 cells were maintained in complete DMEM media, comprising DMEM with 4.5 g/L glucose, 10% FBS (Gemini Bio-Products, West Sacramento, CA), 2 mM Glutamine (Lonza) and 20 mM HEPES (Lonza), hereafter complete DMEM.
The RNAi screen was conducted in 384-well format using the Ambion Silencer Mouse Genome siRNA Library (#4391425), which consists of three unique, nonoverlapping, nonpooled siRNAs for each of 17,000 gene targets. siRNA reagents ([…]) were stamped into 384-well white flat-bottom microplates (Corning, 3570) using a Velocity11 VPrep liquid handling system (Agilent) integrated into a BioCel robotic platform (Agilent) in columns 1-22, leaving columns 23-24 empty for negative (Ambion, Negative control #1) and positive (mouse Casp4) controls, respectively. The median value of each plate's negative control column was used to normalize sample wells, and the positive control was used to assess transfection efficiency and assay performance.
Lipofectamine RNAiMAX Transfection Reagent ([…]; Invitrogen) was added in […] serum-free, antibiotic-free media to plate wells using a Thermo Scientific Matrix WellMate and Microplate Stacker. Plates were incubated for 45 min at room temperature to allow for the sufficient formation of siRNA-lipid complexes. Cells were seeded at a density of 1x10^4 cells per well in 20 microL media containing 20% (vol/vol) FBS without antibiotics. The final concentration of siRNA in each well was 100 nM. Cells were cultured for 48h at 37 degrees C in 5% CO2 before addition of […] of TLR ligand Pam3CSK4 for 5 hours. The medium was then removed, replaced with […] growth media and cell were transfected with […] of LipidA and TransIT-TKO (Mirus) for 24 hour. At the end of the LipidA treatment, […] of supernatant was transferred to a 384 Greiner Bio-one non-binding low volume plate and […] of IL-1a HTRF reagent (Cisbio, 62MIL1APEH) was added and incubated at room temperature overnight. The plates were read on an EnVision plate reader (PerkinElmer). Cell viability was measured by adding 20ul Cell Titer Glo to the original plate and running a luminescence read on the EnVision. The quantified IL-1a signal for each siRNA gene-targeted well was divided by the median of the negative control wells and multiplied by 100 to achieve a negative control normalized value for each well/siRNA. This normalized value was then used to generate a robust z-score by first taking the log of each value and then by subtracting the median and dividing by the […].
On the technique in general: In TR-FRET formats the signal depends on donor and acceptor labels being close together.
Regarding GCCAUCACGAGCUAAAACCTT against Smad5, the z-score was -1.91.

In the case of CGCGUAGAUAAGAAGUAUUTT against Anks1, the z-score is 0.181. Take GGACAUCAAAGAAAAGUCATT against Gpr171: the z-score was 0.955.

Consider GGAUGGACUUCGUCAUGAATT against Cplx2, for which the z-score is 0.55. For the sequence GGAAACCAUCAUGAAGAAATT against Siae, the z-score is -0.127. The figure for GGACUGGUGGACAUAUGAATT against Os9 is 2.81 (active). The result for GGGAAGUUCAGUUCAAUACTT against Hps4 reads 1.11; that for GGGAAACUUCUUCAUGGGUTT against Dazap2, 0.0384; that for GCACUUACCGGAUCCAUUGTT against Clk4, -0.793. With GCUCAUAAUUACAUCACCATT against H3c15, the z-score is -1.22. The result for “GUAUGGAUGUGGAAGCCUCTT against Olfr1417” reads -0.77; that for “GGCAGAAUGGGCUUAUGUCTT against Trabd”, -2.54 (active); that for CCUCACCAGGUAAAUUUUUTT against Ro60, -1.25. Consider GGAACGACAAUAAAGCUUATT against Ninj1, for which the z-score is 0.029.

GCAGAGCGGGAUUUCAUUCTT against Sh3glb2: the z-score is -1.23. Turning to GGUCGAACUUCUGUGCCAUTT against Slc39a8, the z-score is 2.39 (active).

Regarding GGCAACUUGAUUGUAAACUTT against Zic2, the z-score was 0.795. The figure for CAUAUUCCUUGCAUUACAATT against Taok3 is 0.929; for GCUGGAUGGCCGUUUCAAATT against Fancd2os it is -0.00925. In the case of GCCAGCUACUCUCUUGAGATT against Olfr419, the z-score is -1.03.

Consider GGGCUGAGGAGAAAAUGCATT against Meg3, for which the z-score is -2.37 (active). As to GCCAUUUGAAACUCUCCUGTT against Gstp3, the z-score was -1.71. Take GGUCUCAGUUGGAAUUAUUTT against Pds5a: the z-score is -0.806. In the case of CGUGUAAACGCAAUUAAAATT against Zfp870, the z-score is 0.272.

Turning to “GUUACCUCGUGGAAAGCAUTT against Vmn1r43”, the z-score was -0.345.

Take GUCUUUGUUCAGGAGGUGATT against Ahnak: the z-score was 0.0593. Regarding CGUCCAGUAUACGCUGGUUTT against Cdc45, the z-score was 5.41 (active). Regarding CCACAUCCUGACUACUACATT against Sumo2, the z-score was -1.14. The result for GCGGCAUUCGUCCAAAUUGTT against Trpt1 reads 0.938; that for “GCACUAUGGUAUUGAAAUUTT against Armc5”, 0.635; that for GGGUGAUUUCUAUUCACUATT against Pam, -0.633.

Regarding GGCCUCAAUGCAGUAUCAATT against Shisal2b, the z-score is 0.773. As to GACGAUUCUCUGUUGGUGUTT against Hcrt, the z-score is 0.577. As to GGCUGACACAAGAUGGCUGTT against Ebpl, the z-score was 2.41 (active). As for GGGUUUGACCUGAUUUCUCTT against Col9a1, the z-score was 0.305.

Regarding GGGUGGUGGCAUUAAACUUTT against Stk36, the z-score is 1.75. Regarding GGACAGCUCUCUUUAGUCUTT against Erf, the z-score was -1.78. On to GCUCAAGAGUCUAACUCCCTT against Serinc4, for which the z-score was 0.558. The result for GGUAUUCCUGUCUCAGGUCTT against Matn1 reads -0.59. For CGUAAUACAAUCCAGUUCATT against Aqr, the z-score is -2.18 (active). The figure for “CGGACAUAGUCCAUCAUUCTT against Aig1” is 1.47; for GGAGACCUGUGACUCCUUATT against 4932415M13Rik it is 1.9; for GGAAACCUGAUACUAACAATT against Afmid it is -1.88. The result for GGGCUUCAGAAAAUCCAGGTT against Dclre1a reads -0.447. The result for CGGAGUGAAACUACUCAUUTT against Ckb reads -0.773. For GGCAAACAUGAAUCUUACCTT against Cyth4, the z-score is -0.375. The result for GGACUAAAUGGUCAAGAUUTT against Rbm8a reads -2.74 (active); that for GGAAGAGGACCAAAGUGCUTT against Pnpla7, 1.75; that for CGCUAUGGUUUCUCAGCUUTT against Myh4, -0.02. The result for GGUGCUGAAGAUGCUGACGTT against Zfp503 reads -1.46. As to GGGAAUGGGUCUUGUAAACTT against Ppat, the z-score was -1.4. Take GGUGUGCUCUGUAAAUCAUTT against Trappc2: the z-score is 0.656. GGAGUUUUCAUGCCUACAATT against Odam: the z-score was 2.58 (active). The figure for GGAGCUGUCUAAUCAUAAUTT against Clasp2 is -0.109; for CGAAACUGGUCUUUAUACUTT against Tigd4 it is -1.27. The result for CAGGAAAUUAGCGAUGUGGTT against Abl2 reads 0.206; that for GCAGAGAUAAAUUGGAAAGTT against Art2b, 0.292; that for GACAAAACUCAUUGUUCUUTT against Taf11, 1.16.

For the sequence GGGAUCUGGAUGAGGUCAATT against Tcf7l1, the z-score was 3.02 (active). The result for GCAUAUGAUUGUCAUGAGUTT against Olfr319 reads -1.47.

Regarding CCAGAUGUUACGAAUGAAATT against Tmem209, the z-score is -1.65. The result for GGAAGUACAGAAUUUUGAATT against Sft2d2 reads 1.46. For GCUGUACGAGCAUACUGUGTT against Tnxb, the z-score was -1.46. For the sequence GGAUUGGCAAGCAGCUAACTT against Dnase2a, the z-score is -2.08 (active).

For GGUGAUGCCACUAGUGAAGTT against Scx, the z-score is -0.123. On to GGUCGUUUCUAUGAUUGGCTT against Olfr589, for which the z-score is 0.568. For the sequence GGACAAUGUGGACUUUGAUTT against Edem2, the z-score is -2.33 (active). The result for CGUGCAGUGUGCUUCACAATT against Smarcad1 reads -1.89; that for GGAUGUGAUCAUAGCAUGGTT against Slc35e1, -2.07 (active). The figure for GGAGAAAGAUGUUUACCGATT against Hyal2 is -0.533; for GGACAGAACCAUCUGAAGGTT against Aldh18a1 it is 1.43. Turning to GGAAGACUUGUUCAACUGGTT against Grwd1, the z-score is -0.88.

As for GGUCAGAAGAGUUUGCUAATT against Sgms2, the z-score is 0.552. The figure for CCCGCUUGUUCUGAUGAUATT against 2310039H08Rik is -2.26 (active); for GCUACGAGAUUCUUGUUGCTT against Taar3 it is -0.615.

In the case of GGGCUGAUGUGGGCUAAAUTT against Tmem38a, the z-score was 2.47 (active). As for CGUGACAUGCACGACUUCUTT against Tac2, the z-score is 1.49.

On to CCUAGGGCUUUAGCUCUGATT against Msc, for which the z-score is -0.75. Turning to GGUAGCUGUGAUAAAGCAUTT against Pcbd1, the z-score is -1.81. The figure for GCAUUGAAGUCACCUCCACTT against Clcn2 is 0.161; for CCCUGUAUAUAUGAUGACATT against Ldhd it is -1.83; for GGAAAUGACAAGUAUGAAGTT against Gria4 it is -1.33. The result for GAUCAACCUGAGCUCCAGUTT against Olfr25 reads 2 (active); that for GGCAAGAAAUUCUUCAGCATT against St8sia3, -1.38; that for GGAUCAUUCGGACAAAAGUTT against Pax5, -1.31.

With GGCAAAUUCGAAAUAGACATT against Evx2, the z-score is 0.227. The result for GGCUUAAUGUUGCUUCAGATT against Aven reads -0.959; that for GCACAUAAAAUGCUCACUGTT against Rgr, -0.084. The result for CCCAACUCGGUUUUUUUCUTT against Olfr1037 reads 0.827. The result for GCCACUACCGAUUUUCCCUTT against Lctl reads -2.29 (active). With GGCACCUUUCAACGUAACCTT against Ntn3, the z-score is 1.32. The result for GGUCCAGCAUUUGAAAUUATT against Moap1 reads 0.291; that for GCUUCAGGUCAGUCUCUUCTT against Olfr1042, 0.969; that for CGCAAACAAACCUUAACAGTT against Maneal, 2.21 (active). Consider GGACAAGAAUUGGAACAAATT against Zfp84, for which the z-score was 1.43. The result for GGCCGACAAUUUGUCAGUUTT against Uaca reads -1.19; that for CGGCACUAGGAAGCUUUUATT against Inpp5a, -0.185. GGUUUCGUACCAUGAAACATT against Stx2: the z-score is -0.147. Consider CCGAAAGAUCAGCACAUCCTT against Olfr24, for which the z-score was -0.184. The figure for CAAGAAGGUCAUGUUAUUGTT against Olfr106-ps is 0.495; for GGUAACAAACUACAUUUGCTT against Pcdhb16 it is 2.7 (active); for GGAUGACGAAGCCUAUGAUTT against Nacc2 it is -1.16. Regarding GCUCUACAUGAAAACACUGTT against Gpat4, the z-score is -0.28. The figure for GGAGAGUAAAACCAAUACATT against Fam76a is -0.0433; for GGAUGAGUACACUGAAAGCTT against Nvl it is 0.544. Consider GGAGGACUAGGAGUGAUUGTT against Fggy, for which the z-score is -0.363.

For the sequence CCCAAAACGGUAGCUUAAGTT against Rcc1, the z-score was -0.0143.
